The text below walks through data of PubChem BioAssay (NCATS).

The nature of test [1]: Cytotoxicity counterscreen for NFkB agonists and antagonists (AID 624476). Also: potency is read from the fitted curve at half-maximal effect. Background: Counterscreens check selectivity or assay interference.
A short description of test [2]: qHTS Assay for Identification of Small Molecule Agonists for NFkB Signaling Pathway. (AID 624478).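 Also: compounds tested together with TNF alpha at its EC50 of 10 pM; 0% is about no effect.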 In a few lines: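 Activators were sought in reporter cells stimulated at the TNF alpha EC50 (10 pM final). Compound and cytokine were co-incubated 5 hours at 37 C before beta-lactamase substrate detection by dual-emission fluorescence.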
A short description of test [3]: qHTS Assay for Identification of Small Molecule Antagonists for NFkB Signaling Pathway. (AID 624479; calls by dose curve; also: potency is read from the fitted curve at half-maximal effect). On the technique in general: qHTS replaces the single test concentration by a dilution series.
The nature of test [4]: Cell Proliferation Assay against the TMD8 Cell Line (AID 651645).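 Also: cells exposed to compound for 48 h before reading.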 The conditions noted are these: TMD8 DLBCL cell line proliferation/viability; at 46.1 µM (top of the series) unless noted. In a few lines:
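TMD8 ABC DLBCL cells, 500 per well in phenol red-free RPMI with 5% FBS, were treated with compound by pin transfer and incubated 48 hours at 37C, 5% CO2. Viability was read by CellTiter-Glo luminescence, normalised to DMSO (100%) and 9.2 uM bortezomib (0%).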

Test [5] is described as follows: S16 Schwann cell viability assay (CellTiter-Glo assay) (AID 624031).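 Also: native untransfected S16 rat Schwann cells; cellular ATP luminescence as a viability measure; plate controls were DMSO-treated cells for no effect and cell-free wells for full effect; nearly all actives have a fitted effect of over 70% in size.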 In a few lines:
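Following overnight culture in 10% FBS DMEM, parental S16 rat Schwann cells are dosed for 24 h at 37 °C. Viability is read as CellTiter-Glo luminescence and expressed as % activity relative to DMSO (0%) and no-cell wells.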
For orientation: Cellular ATP, detected with luciferase, serves as a proxy for viable cell number.

Test [6] can be described thus: S16 Schwann cell PMP22 intronic element firefly luciferase assay (AID 624032).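 Also: plate controls were DMSO for no effect and PTC124 positive control mean for full effect; nearly all actives have a fitted effect of over 30% in size.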 In a few lines: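 Luciferase reporter of PMP22 intronic-element expression in stably transfected S16 rat Schwann cells, read by ONE-Glo luminescence after 24 h compound exposure at 37 C. Activity scaled between DMSO (0%) and positive-control PTC124; concentration-effect curves quality-classified.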

In test [7] the target is Glutaminase kidney isoform, mitochondrial (Homo sapiens) (UniProt O94925). The experiment in a line: qHTS for Inhibitors of Glutaminase (GLS): LOPAC Validation (AID 624146).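 Also: glutamate product detected by oxidase and peroxidase coupled Amplex red fluorescence gain; % is scaled to controls: 0 for no effect and ±100 for the full control effect; nearly all actives have a fitted effect of over 60% in size.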 In a few lines:
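Assay buffer: 45 mM KH2PO4 pH 8.2, 0.02% Tween-20. hKGA acts on L-glutamine (1 mM solution added); product glutamate is reported by an oxidase/peroxidase Amplex Red coupling, with fluorescence taken at baseline and 30 min.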

Test [8] in a line: qHTS of Trypanosoma Brucei Inhibitors: LOPAC Validation (AID 624147). Also: 0% is about no effect. In a few lines: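 Glycolytic pyruvate kinase of T. brucei was incubated with substrate, test compound and 130 uM ADP for 45 minutes at room temperature. Luminescent Kinase-Glo Plus signal was measured after 10 minutes.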
The target of test [9] is Glucagon-like peptide 1 receptor (Homo sapiens) (UniProt P43220). The experiment in a line: qHTS of GLP-1 Receptor Agonists: LOPAC Validation (AID 624148).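 Also: luminescence from a luciferase reporter switched on by cAMP; 0% is about no effect; higher luminescence signal means agonism.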 In a few lines: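 Agonism scored as increased luciferase luminescence driven by cAMP in HEK293 clones carrying GLP-1R. Cells settled 12 hours, received compound for 4-6 hr at 37 deg C, 5% CO2, and were read after 12 min detection reagent at RT.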

Test [10] can be described thus: qHTS of Nrf2 Activators: LOPAC Validation (AID 624149). Also: 0% is about no effect. In a few lines:
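Cells (AREc32_Fluc) are plated at 1000 per well in OPTI-MEM containing 5% FBS and left overnight. Compounds are pinned in and incubated 24 hr at 37 deg C, and firefly luciferase is detected with Steady-Glo.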

A short description of test [11]: HTS Assay for Allosteric Antagonists of the Human D2 Dopamine Receptor: Hit Validation in HTRF (AID 624455).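 Also: stable D1 dopamine receptor cell line scored for blocking the D1 response; % is scaled to controls: 0 for no effect and ±100 for the full control effect.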 In a few lines:
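Inhibition of the D1-mediated response is measured by HTRF in cells that stably express the D1 dopamine receptor. Compounds reaching this step are hits from calcium-flux antagonism testing at EC80 dopamine in inducible Hek293 Trex D2 cells.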

Test [12] in a line: Cell Proliferation Assay against the HBL1 Cell Line (AID 651646).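 Also: cells exposed to compound for 48 h before reading.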 The conditions noted are these: HBL1 DLBCL cells; at 46.1 µM (top of the series) unless noted. In a few lines:
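CellTiter-Glo luminescence after 48 h compound exposure at 37C gives percent activity, with DMSO as 100% and 9.2 uM bortezomib final as 0%. Cells: 500 log-phase HBL1 per well, RPMI plus 5% FBS.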

The nature of test [13]: Cell Proliferation Assay against the TMD8 Cell Line (Caspase readout at 16 hrs) (AID 651712). In a few lines: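 Caspase-Glo luminescence measured apoptosis after a 16 h, 37 C compound exposure of TMD8 cells (500 cells/well, 5% FBS RPMI). DMSO set 0% and bortezomib at 9.2 uM final set 100% activity.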
For test [14], the target named is Luciferin 4-monooxygenase (Photinus pyralis) (UniProt P08659). The experiment in a line: Biochemical firefly luciferase enzyme assay for NPC (AID 624030). Also: nearly all actives have a fitted effect of over 70% in size. Also: potency is read from the fitted curve at half-maximal effect. In a few lines: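 Direct inhibition of firefly luciferase enzyme (10 nM final, 50 mM Tris Acetate) assessed by luminescence within 5 minutes. Percent activity scaled between DMSO and PTC124 positive control, with concentration-effect curves classified by fit quality and response.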

Test [15] is described as follows: S16 Schwann cell PMP22 intronic element beta-lactamase assay (AID 624044; calls by dose curve;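 also: 0% = DMSO and -100% = potassium clavulanate positive control; nearly all actives have a fitted effect of over 15% in size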). In a few lines: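 Beta-lactamase reporter under a PMP22 intronic regulatory element in stable S16 rat Schwann cells; 24 h compound exposure. 460 nm blue signal normalized between DMSO (0%) and potassium clavulanate, with 535 nm FRET tracking viability; curves classed by r2 and response.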

The nature of test [16]: Cell Proliferation Assay against the TMD8 Cell Line (Caspase readout at 8 hrs) (AID 651713).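 Also: 0% = DMSO and 100% = 9.2 µM bortezomib caspase signal.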 In a few lines:
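Caspase 3/7 activation in ABC DLBCL TMD8 cells is measured by luminescence after an 8 h compound exposure at 37C. Relative light units are scaled between DMSO (0%) and 9.2 uM final bortezomib (100%).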

Inconclusive results are not listed. Activity calls are given as the source filed them. Unless noted, calls follow the shape of the dose curve; as a rule, active = well fitted curve in the direction sought with a large enough effect; inconclusive = small, poorly fitted or top-dose-only effect, or another doubt; inactive = no such curve, though single readings can be large; an effect the other way counts as inactive or inconclusive.

Chain of Glutaminase kidney isoform, mitochondrial (Homo sapiens) (O94925 whole entry, looked up, canonical isoform): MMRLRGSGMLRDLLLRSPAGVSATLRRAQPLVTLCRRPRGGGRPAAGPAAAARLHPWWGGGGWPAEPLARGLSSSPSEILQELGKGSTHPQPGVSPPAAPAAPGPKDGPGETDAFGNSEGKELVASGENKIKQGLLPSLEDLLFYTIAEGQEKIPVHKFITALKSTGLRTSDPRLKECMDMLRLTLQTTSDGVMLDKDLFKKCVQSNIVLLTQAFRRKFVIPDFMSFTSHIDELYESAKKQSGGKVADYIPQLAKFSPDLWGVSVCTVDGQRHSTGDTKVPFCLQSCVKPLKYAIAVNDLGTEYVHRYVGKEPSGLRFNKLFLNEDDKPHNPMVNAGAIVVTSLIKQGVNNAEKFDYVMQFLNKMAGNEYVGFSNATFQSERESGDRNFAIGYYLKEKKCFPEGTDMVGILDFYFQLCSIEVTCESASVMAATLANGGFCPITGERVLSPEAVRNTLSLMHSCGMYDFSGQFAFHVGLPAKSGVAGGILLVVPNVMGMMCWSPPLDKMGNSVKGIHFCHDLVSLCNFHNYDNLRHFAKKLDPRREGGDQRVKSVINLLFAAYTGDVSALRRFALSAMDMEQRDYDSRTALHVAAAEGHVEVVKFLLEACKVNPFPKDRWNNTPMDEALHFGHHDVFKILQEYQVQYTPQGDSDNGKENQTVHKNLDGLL
Chain of Glucagon-like peptide 1 receptor (Homo sapiens) (P43220 whole entry, looked up): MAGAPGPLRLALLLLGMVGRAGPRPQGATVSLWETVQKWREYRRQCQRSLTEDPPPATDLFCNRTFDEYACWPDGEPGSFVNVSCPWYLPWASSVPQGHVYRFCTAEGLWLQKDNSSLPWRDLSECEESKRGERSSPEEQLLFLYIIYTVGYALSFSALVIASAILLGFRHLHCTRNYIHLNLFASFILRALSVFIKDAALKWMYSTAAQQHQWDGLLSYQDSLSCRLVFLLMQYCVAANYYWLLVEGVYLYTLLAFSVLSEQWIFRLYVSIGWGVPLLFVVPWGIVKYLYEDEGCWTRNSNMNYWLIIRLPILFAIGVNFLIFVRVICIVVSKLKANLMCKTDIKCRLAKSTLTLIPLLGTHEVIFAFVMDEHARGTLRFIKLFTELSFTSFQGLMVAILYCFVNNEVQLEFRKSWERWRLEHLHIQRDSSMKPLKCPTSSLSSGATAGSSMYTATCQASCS
Chain of Luciferin 4-monooxygenase (Photinus pyralis) (P08659 whole entry, looked up): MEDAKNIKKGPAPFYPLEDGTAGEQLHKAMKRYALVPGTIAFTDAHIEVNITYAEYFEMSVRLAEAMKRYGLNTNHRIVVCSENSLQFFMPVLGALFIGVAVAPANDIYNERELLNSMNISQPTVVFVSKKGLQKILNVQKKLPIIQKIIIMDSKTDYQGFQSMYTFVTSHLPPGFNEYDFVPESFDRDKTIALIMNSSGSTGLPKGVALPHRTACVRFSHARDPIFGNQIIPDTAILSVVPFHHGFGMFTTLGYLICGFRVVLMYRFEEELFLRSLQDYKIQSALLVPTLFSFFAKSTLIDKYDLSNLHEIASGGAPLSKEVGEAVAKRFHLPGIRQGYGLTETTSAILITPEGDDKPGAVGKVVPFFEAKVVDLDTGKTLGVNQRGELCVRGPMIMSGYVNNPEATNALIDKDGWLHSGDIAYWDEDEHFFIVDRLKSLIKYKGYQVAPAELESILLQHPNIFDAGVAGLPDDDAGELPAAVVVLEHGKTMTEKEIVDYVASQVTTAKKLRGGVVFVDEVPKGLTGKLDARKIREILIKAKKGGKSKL

Consider `COc1nc(-c2ccc3c(c2)OCO3)n(-c2ccc(NC(=O)CSc3ccccc3)cc2)n1`, for which the Potency result in test [1] and in [3] was “inactive” each time. Moreover, the outcome in [2] was inactive. Moreover, the viability (% of control) in test [4] is 60.1%.

For the compound `Cc1oncc1C(=O)Nc1ccc(C(F)(F)F)cc1`, the Potency result in test [5], in test [6], in [11], in [1], in [3] and in test [13] was “inactive” in each case. Further, the call in test [7], in test [8], in test [9], in [10] and in test [2] was inactive. Further, in [4], the viability (% of control) turned out to be 54%. For the same compound, in [12], the viability, percent of control was 84%.

Turning to `CNC(=O)c1ccccc1Sc1ccc2c(/C=C/c3ccccn3)n[nH]c2c1`, the Potency in test [14] is 0.51 µM (active). In addition, the Potency result in test [1] and in test [3] was “inactive” throughout. Also, the compound was called inactive in test [2]. Further, the viability (% of control) in [4] was found to be 23.8%. Also, the viability, percent of control in test [12] turned out to be 56.4%.

Consider `Cc1cc2c(C(C)C)c(O)c(O)c(C=O)c2c(O)c1-c1c(C)cc2c(C(C)C)c(O)c(O)c(C=O)c2c1O`, for which the Potency result in [6] and in test [11] was “inactive” throughout. The compound was classed as inactive in [15], in test [7], in test [8], in [9], in [10] and in [2]. In addition, the viability (% of control) in test [4] was 5.42%.

For the compound `CNCc1ccc(-c2[nH]c3cc(F)cc4c3c2CCNC4=O)cc1`, the Potency result in test [1] was “inactive”. Besides, the compound was classed as inactive in [2]. The Potency in test [3] is 21.1 µM (active). Besides, the viability (% of control) in test [4] stood at 79.6%.

`CCn1c(-c2nonc2N)nc2cnc(Oc3cccc(NC(=O)c4ccc(OCCN5CCOCC5)cc4)c3)cc21`: in test [1], the Potency entry is “inactive”. The result in test [2] was inactive. The Potency in test [3] was 4.73 µM (active). In addition, the viability (% of control) in test [4] is 19.6%. Moreover, in test [12], the viability, percent of control was 36.3%.

Take `CCC(C)N(C)C(=O)c1cc2ccccc2c(-c2ccccc2Cl)n1` (stereo unspecified): the call in [7], in test [8], in test [9], in test [10] and in test [2] was inactive. Further, the Potency entry in test [11], in [1] and in test [3] was “inactive” in each case. In addition, the viability (% of control) in [4] was 65.6%.

Take `O=C(NOC[C@H](O)CO)c1ccc(F)c(F)c1Nc1ccc(I)cc1F`: the Potency result in test [14], in test [3], in test [13] and in test [16] was “inactive” in each case. Further, in [2], the compound was called inactive. Besides, the viability (% of control) in test [4] worked out at 79.1%.

On to `OC(CCN1CCCCC1)(c1ccccc1)C1CC2C=CC1C2` (stereo unspecified), for which the Potency entry in test [14] and in test [11] was “inactive” in each case. The compound was classed as inactive in test [7], in [8], in [9] and in test [10].

As for `Cc1cnc(NC(=O)C2=C(O)c3ccccc3S(=O)(=O)N2C)s1`, the Potency entry in [14] and in test [11] was “inactive” each time. Moreover, the result in test [7], in test [8] and in test [10] was inactive.

In the case of `O=C(O)COCCN1CCN(C(c2ccccc2)c2ccc(Cl)cc2)CC1` (stereo unspecified), the compound was called inactive in [7], in test [8], in test [9] and in test [10].

For `CC(C)(Sc1ccc(CCN(CCCCC2CCCCC2)C(=O)NC2CCCCC2)cc1)C(=O)O`, the outcome in [7], in [8], in test [9], in [10] and in [2] was inactive. Further, the Potency result in test [11] and in test [16] was “inactive” in each case. Further, the results for the Potency in test [1] and in [3] were 23.5 µM (active) and 21.1 µM (active), respectively. In addition, the viability (% of control) in test [4] was found to be 92.1%.

For `COc1ccc(-c2ccc3c(N4CCOC[C@H]4C)nc(N4CCOC[C@H]4C)nc3n2)cc1CO`, the Potency entry in test [1] and in test [3] was “inactive” throughout. The compound was called inactive in [2]. Also, the viability (% of control) in test [4] is 25%. In addition, the viability, percent of control in test [12] worked out at 57.8%.

Turning to `CCn1cc(C(=O)O)c(=O)c2cc(F)c(N3CCNC(C)C3)c(F)c21` (stereo unspecified), the compound was classed as inactive in test [7], in test [8], in test [9] and in test [10]. Besides, in [11], the Potency result was “inactive”.
